# Experimental data from the supplement of paper PMC9262897, “Low-cost anti-mycobacterial drug discovery using engineered E. coli” (Nature Communications, 2022).
# Counter-ions that a name gives are not always drawn. ± gives the standard deviation of the averaged measurements.
# Test system: E. coli TESEC Mtb Alr
# Assay: growth (OD600 after 10 h); higher = more growth (less inhibition)
# Conditions: arabinose 1000 nM; compound 0.1 mM; raw OD600 reference: median of DMSO wells 0.294, cell-free background 0.041
# Procedure: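 TESEC Mtb Alr E. coli, or the Alr+ wild-type control, in 384-well plates with Prestwick library compounds at 0.1 mM and 1% DMSO, across arabinose induction levels of 1E3 to 1E7 nM. Growth is read as OD600 after 10 h at 37 °C in triplicate biological replicates.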
row,Compound,growth
1,"CN1CCc2c(c3ccccc3n2Cc2ccccc2)C1 [Mebhydroline 1,5-naphtalenedisulfonate]",0.218 ± 0.0081
2,C[C@@H](O[C@H]1OCCN(Cc2n[nH]c(=O)[nH]2)[C@H]1c1ccc(F)cc1)c1cc(C(F)(F)F)cc(C(F)(F)F)c1 [Aprepitant],0.107 ± 0.0059
3,COc1cccc(N(C)C(=S)Oc2ccc3c(c2)CCCC3)n1 [Liranaftate],0.259 ± 0.0073
4,Oc1c(Cl)cc(Cl)c(Cl)c1Cc1c(O)c(Cl)cc(Cl)c1Cl [Hexachlorophene],0.04387 ± 0.00038
5,CC1(C)S[C@@H]2[C@H](NC(=O)[C@H](N)c3ccccc3)C(=O)N2[C@H]1C(=O)O [Ampicillin trihydrate],0.279 ± 0.011
6,CCC(=O)O[C@]1(C(=O)SCF)[C@H](C)C[C@H]2[C@@H]3C[C@H](F)C4=CC(=O)C=C[C@]4(C)[C@@]3(F)[C@@H](O)C[C@@]21C [Fluticasone propionate],0.29 ± 0.013
7,CCCC(=O)Nc1ccc(OCC(O)CNC(C)C)c(C(C)=O)c1 (stereo not given) [Acebutolol hydrochloride],0.305 ± 0.011
8,CC(C)(C)NC[C@H](O)COc1cccc2c1CCCC2=O [(-) -Levobunolol hydrochloride],0.295 ± 0.0092
9,COC(=O)CCc1ccc(OCC(O)CNC(C)C)cc1 (stereo not given) [Esmolol hydrochloride],0.295 ± 0.018
10,O=c1[nH]cnc2c1ncn2[C@H]1CC[C@@H](CO)O1 [Didanosine],0.293 ± 0.023
11,C[C@@H]1CCC[C@H](C)N1NC(=O)c1ccc(Cl)c(S(N)(=O)=O)c1 [Clopamide],0.294 ± 0.02
12,CCCc1nn(C)c2c(=O)[nH]c(-c3cc(S(=O)(=O)N4CCN(C)CC4)ccc3OCC)nc12 [Sildenafil],0.235 ± 0.01
13,O=C1[C@H]2CCCC[C@H]2C(=O)N1CCCCN1CCN(c2nsc3ccccc23)CC1 [Perospirone],0.225 ± 0.0052
14,CN1CCCC(CC2c3ccccc3Sc3ccccc32)C1 (stereo not given) [Metixene hydrochloride],0.0424 ± 0.0015
15,C[C@H]1O[C@H](O[C@H]2[C@H](O)[C@@H](O)[C@@H](O[C@@H]([C@H](O)[C@@H](O)C=O)[C@H](O)CO)O[C@@H]2CO)[C@H](O)[C@@H](O)[C@@H]1N[C@H]1C=C(CO)[C@@H](O)[C@H](O)[C@H]1O [Acarbose],0.313 ± 0.0078
16,O=C(Oc1cccc2cccnc12)c1ccccc1 [Benzoxiquine],0.264 ± 0.016
17,O=P(O)(O)C(O)(Cn1ccnc1)P(=O)(O)O [Zoledronic acid hydrate],0.279 ± 0.0055
18,Clc1ccc(COC(Cn2ccnc2)c2ccc(Cl)cc2Cl)c(Cl)c1 (stereo not given) [Miconazole],0.201 ± 0.11
19,CC[N+](CC)(CC)CCC(O)(c1ccccc1)C1CCCCC1 (stereo not given) [Tridihexethyl chloride],0.298 ± 0.015
20,COc1ccc(-c2ccc3cc(C(=O)O)ccc3c2)cc1C12CC3CC(CC(C3)C1)C2 [Adapalene],0.282 ± 0.014

row,Compound,growth
1,CC1=Nc2ccc(Cl)cc2S(=O)(=O)N1 [Diazoxide],0.276 ± 0.018
2,COCCCOc1ccnc(C[S+]([O-])c2nc3ccccc3[nH]2)c1C (stereo not given) [Rabeprazole Sodium salt],0.213 ± 0.023
3,O=C(O)c1cc(/N=N/c2ccc(S(=O)(=O)Nc3ccccn3)cc2)ccc1O [Sulfasalazine],0.308 ± 0.0065
4,"Cc1c(O)c(=O)n(-c2ccccc2)n1C [Antipyrine, 4-hydroxy]",0.289 ± 0.012
5,C[C@]12C[C@H](O)[C@H]3[C@@H](CCC4=CC(=O)CC[C@@]43C)[C@@H]1CC[C@@H]2C(=O)CO [Corticosterone],0.195 ± 0.006
6,CC(CN(C)C)CN1c2ccccc2Sc2ccccc21 (stereo not given) [Trimeprazine tartrate],0.221 ± 0.019
7,C[C@@H]1C[C@H]2[C@@H]3C[C@H](F)C4=CC(=O)C=C[C@]4(C)[C@@]3(F)[C@@H](O)C[C@]2(C)[C@@]1(O)C(=O)COC(=O)C(C)(C)C [Flumethasone pivalate],0.271 ± 0.028
8,COc1cc(C)c(/C=C/C(C)=C/C=C/C(C)=C/C(=O)O)c(C)c1C [Acitretin],0.276 ± 0.0084
9,CC(=O)OCC1=C(C(=O)O)N2C(=O)[C@@H](NC(=O)Cc3cccs3)[C@H]2SC1 [Cephalothin sodium salt],0.334 ± 0.017
10,"CC(C)NCC(O)c1ccc(O)c(O)c1 (single isomer, unassigned; (+)) [(+)-Isoproterenol (+)-bitartrate salt]",0.274 ± 0.02
11,CCC1(c2ccccc2)C(=O)NCNC1=O [Primidone],0.296 ± 0.0094
12,CC(C)(C)C(=O)OCOC(=O)[C@@H]1N2C(=O)[C@@H](/N=C/N3CCCCCC3)[C@H]2SC1(C)C [Pivmecillinam hydrochloride],0.249 ± 0.0036
13,CC(C)N1CCN(c2ccc(OCC3COC(Cn4cncn4)(c4ccc(Cl)cc4Cl)O3)cc2)CC1 (stereo not given) [Terconazole],0.266 ± 0.023
14,Cc1cc(C(C)(C)C)c(O)c(C)c1CC1=NCCN1 [Oxymetazoline hydrochloride],0.302 ± 0.0066
15,Cc1ccc(O)c([C@H](CCN(C(C)C)C(C)C)c2ccccc2)c1 [Tolterodine tartrate],0.245 ± 0.0098
16,CN1CCCN(C(c2ccccc2)c2ccc(Cl)cc2)CC1 (stereo not given) [Homochlorcyclizine dihydrochloride],0.137 ± 0.082
17,NC[C@H]1CC[C@H](C(=O)O)CC1 [Tranexamic acid],0.293 ± 0.0074
18,Cc1cc(-c2ccccc2)nnc1NCCN1CCOCC1 [Minaprine dihydrochloride],0.288 ± 0.011
19,COc1ccc(C[C@@H]2c3cc(OC)c(OC)cc3CC[N@+]2(C)CCC(=O)OCCCCCOC(=O)CC[N@@+]2(C)CCc3cc(OC)c(OC)cc3[C@H]2Cc2ccc(OC)c(OC)c2)cc1OC [Cisatracurium besylate],0.307 ± 0.0083
20,N#Cc1cc(NC(=O)C(=O)O)c(Cl)c(NC(=O)C(=O)O)c1 [Lodoxamide],0.315 ± 0.006
